From the supplement of paper PMC11732987, “Enantioselective OTUD7B fragment discovery through chemoproteomics screening and high-throughput optimisation” (Communications Chemistry, 2025)

How the values were obtained:
Assay in all cases: log2 ratio of Biotin-Ahx-Ub-VS probe labelling (fragment/DMSO); higher = less target engagement (more negative = stronger competition), active = hit call of the paper (q ≤ 0.05, log2 ratio ≤ -1)
Details in all cases: compound concentration: 200 uM; treatment time: 3 h
USP34 = USP34 (UniProt Q70CQ2)
How it was run: (§1)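 Global-median-normalised Spectronaut label-free quantities were compared by unpaired t-test, and values are average log2 ratios of fragment over vehicle. Only proteins with ≥2 unique peptides were used. HEK293T lysate (495 µg per sample) was treated in triplicate with fragment at 200 µM or vehicle for 3 h and then with Biotin-Ahx-Ub-VS at 0.5 µM final for 1 h. Labelled DUBs were then NeutrAvidin-enriched, digested with LysC and trypsin, and run by diaPASEF LC-MS/MS.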

USP36 = molecular target: T1, USP36 (UniProt Q9P275)
T1 sequence (whole entry): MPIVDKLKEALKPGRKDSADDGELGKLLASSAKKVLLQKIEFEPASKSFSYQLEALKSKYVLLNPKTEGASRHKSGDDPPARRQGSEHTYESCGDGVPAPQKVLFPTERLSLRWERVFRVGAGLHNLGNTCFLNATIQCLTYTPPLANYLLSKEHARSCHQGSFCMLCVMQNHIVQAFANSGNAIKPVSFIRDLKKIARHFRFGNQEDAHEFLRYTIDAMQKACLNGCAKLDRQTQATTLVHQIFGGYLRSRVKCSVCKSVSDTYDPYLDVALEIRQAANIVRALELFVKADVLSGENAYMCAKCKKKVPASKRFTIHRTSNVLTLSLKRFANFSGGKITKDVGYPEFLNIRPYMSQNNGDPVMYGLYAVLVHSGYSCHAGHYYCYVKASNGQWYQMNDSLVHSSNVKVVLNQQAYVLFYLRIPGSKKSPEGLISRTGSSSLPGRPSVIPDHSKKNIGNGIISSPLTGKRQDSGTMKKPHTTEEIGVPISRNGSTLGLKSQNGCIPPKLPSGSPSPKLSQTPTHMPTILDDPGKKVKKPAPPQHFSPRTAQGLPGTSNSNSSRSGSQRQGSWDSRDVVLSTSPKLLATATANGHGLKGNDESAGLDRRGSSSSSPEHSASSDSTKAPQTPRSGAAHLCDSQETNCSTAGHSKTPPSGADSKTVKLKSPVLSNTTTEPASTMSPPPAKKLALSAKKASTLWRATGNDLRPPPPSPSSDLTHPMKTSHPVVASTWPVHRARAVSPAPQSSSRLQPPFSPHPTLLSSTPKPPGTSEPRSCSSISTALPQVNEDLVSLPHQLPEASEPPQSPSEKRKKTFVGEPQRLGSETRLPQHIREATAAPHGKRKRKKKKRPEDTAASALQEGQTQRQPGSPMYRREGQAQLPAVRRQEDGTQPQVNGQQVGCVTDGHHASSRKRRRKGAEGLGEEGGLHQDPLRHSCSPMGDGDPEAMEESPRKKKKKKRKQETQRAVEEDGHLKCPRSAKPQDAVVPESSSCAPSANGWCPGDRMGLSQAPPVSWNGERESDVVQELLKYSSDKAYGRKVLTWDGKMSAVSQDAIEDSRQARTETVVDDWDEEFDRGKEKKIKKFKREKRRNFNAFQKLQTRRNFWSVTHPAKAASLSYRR
How it was run: as §1

USP38 = molecular target: T2, USP38 (UniProt Q8NB14)
T2 sequence (whole entry): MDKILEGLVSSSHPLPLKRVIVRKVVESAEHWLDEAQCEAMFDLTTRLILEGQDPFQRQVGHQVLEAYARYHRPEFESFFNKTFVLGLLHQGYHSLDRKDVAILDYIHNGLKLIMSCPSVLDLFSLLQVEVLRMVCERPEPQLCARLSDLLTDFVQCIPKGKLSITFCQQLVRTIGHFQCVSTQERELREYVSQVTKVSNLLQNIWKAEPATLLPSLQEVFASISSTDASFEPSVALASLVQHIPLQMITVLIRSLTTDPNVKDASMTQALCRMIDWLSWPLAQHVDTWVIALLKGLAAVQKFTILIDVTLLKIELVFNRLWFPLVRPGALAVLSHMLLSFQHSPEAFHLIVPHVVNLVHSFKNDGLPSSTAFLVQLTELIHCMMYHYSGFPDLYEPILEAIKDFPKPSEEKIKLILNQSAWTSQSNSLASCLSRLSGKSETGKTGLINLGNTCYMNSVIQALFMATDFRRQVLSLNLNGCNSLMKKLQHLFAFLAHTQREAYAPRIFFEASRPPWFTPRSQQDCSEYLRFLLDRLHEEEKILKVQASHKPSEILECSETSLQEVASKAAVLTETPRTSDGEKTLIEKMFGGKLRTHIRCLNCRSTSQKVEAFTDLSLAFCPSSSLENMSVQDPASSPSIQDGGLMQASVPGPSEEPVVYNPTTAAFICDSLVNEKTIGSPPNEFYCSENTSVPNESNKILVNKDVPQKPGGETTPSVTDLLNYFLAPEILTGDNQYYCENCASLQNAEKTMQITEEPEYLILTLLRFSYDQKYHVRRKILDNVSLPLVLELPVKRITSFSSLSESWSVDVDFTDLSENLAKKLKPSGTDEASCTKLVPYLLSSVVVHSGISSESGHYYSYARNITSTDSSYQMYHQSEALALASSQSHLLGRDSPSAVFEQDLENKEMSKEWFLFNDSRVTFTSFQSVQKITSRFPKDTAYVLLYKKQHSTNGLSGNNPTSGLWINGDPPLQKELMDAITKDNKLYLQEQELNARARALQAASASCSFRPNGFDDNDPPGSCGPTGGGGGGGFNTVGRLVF
How it was run: as §1

USP39 = molecular target: T3, USP39 (UniProt Q53GS9)
T3 sequence (whole entry): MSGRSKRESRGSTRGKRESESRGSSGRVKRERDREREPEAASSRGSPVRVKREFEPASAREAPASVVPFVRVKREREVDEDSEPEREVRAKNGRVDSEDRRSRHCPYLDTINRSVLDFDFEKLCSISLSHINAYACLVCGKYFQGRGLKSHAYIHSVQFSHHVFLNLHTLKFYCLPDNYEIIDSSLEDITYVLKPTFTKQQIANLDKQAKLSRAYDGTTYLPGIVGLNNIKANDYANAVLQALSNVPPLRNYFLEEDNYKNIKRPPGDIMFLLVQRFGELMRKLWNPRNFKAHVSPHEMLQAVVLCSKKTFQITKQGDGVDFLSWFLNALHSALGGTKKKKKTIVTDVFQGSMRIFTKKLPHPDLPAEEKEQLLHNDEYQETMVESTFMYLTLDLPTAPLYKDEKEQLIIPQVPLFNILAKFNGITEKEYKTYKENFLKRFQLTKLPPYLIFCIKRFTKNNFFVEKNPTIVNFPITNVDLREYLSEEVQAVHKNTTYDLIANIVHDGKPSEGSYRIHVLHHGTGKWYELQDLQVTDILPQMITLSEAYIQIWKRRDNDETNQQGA
How it was run: as §1

USP4 = molecular target: T4, USP4 (UniProt Q13107)
T4 sequence (whole entry): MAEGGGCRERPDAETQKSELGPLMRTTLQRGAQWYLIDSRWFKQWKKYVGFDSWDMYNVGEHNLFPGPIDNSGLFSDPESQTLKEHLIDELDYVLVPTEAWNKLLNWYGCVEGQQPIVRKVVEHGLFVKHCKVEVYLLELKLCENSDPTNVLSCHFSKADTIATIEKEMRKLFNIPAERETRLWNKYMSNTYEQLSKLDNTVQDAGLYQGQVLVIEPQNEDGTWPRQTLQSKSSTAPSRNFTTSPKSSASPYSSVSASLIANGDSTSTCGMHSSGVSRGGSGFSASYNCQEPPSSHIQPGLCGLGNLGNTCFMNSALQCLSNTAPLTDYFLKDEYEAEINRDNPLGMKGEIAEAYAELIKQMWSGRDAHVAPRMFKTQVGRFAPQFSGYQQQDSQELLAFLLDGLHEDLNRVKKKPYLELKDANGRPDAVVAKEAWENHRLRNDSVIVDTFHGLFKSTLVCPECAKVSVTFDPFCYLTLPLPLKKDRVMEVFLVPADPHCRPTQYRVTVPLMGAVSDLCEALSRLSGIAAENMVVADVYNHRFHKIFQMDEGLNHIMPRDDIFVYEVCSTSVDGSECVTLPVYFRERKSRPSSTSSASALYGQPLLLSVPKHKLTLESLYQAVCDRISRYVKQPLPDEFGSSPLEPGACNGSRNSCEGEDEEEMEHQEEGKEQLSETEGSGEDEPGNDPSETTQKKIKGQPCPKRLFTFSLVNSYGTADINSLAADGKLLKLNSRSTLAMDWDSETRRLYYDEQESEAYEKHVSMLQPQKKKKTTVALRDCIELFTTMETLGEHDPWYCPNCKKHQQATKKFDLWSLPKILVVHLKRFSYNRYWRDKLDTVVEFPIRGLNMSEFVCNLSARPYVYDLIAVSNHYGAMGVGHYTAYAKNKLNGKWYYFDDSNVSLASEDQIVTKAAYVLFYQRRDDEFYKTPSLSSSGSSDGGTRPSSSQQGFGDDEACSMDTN
How it was run: as §1

Measured: log2 ratio of Biotin-Ahx-Ub-VS probe labelling

Chain of USP34 (Q70CQ2 whole entry, the tested form may be a part): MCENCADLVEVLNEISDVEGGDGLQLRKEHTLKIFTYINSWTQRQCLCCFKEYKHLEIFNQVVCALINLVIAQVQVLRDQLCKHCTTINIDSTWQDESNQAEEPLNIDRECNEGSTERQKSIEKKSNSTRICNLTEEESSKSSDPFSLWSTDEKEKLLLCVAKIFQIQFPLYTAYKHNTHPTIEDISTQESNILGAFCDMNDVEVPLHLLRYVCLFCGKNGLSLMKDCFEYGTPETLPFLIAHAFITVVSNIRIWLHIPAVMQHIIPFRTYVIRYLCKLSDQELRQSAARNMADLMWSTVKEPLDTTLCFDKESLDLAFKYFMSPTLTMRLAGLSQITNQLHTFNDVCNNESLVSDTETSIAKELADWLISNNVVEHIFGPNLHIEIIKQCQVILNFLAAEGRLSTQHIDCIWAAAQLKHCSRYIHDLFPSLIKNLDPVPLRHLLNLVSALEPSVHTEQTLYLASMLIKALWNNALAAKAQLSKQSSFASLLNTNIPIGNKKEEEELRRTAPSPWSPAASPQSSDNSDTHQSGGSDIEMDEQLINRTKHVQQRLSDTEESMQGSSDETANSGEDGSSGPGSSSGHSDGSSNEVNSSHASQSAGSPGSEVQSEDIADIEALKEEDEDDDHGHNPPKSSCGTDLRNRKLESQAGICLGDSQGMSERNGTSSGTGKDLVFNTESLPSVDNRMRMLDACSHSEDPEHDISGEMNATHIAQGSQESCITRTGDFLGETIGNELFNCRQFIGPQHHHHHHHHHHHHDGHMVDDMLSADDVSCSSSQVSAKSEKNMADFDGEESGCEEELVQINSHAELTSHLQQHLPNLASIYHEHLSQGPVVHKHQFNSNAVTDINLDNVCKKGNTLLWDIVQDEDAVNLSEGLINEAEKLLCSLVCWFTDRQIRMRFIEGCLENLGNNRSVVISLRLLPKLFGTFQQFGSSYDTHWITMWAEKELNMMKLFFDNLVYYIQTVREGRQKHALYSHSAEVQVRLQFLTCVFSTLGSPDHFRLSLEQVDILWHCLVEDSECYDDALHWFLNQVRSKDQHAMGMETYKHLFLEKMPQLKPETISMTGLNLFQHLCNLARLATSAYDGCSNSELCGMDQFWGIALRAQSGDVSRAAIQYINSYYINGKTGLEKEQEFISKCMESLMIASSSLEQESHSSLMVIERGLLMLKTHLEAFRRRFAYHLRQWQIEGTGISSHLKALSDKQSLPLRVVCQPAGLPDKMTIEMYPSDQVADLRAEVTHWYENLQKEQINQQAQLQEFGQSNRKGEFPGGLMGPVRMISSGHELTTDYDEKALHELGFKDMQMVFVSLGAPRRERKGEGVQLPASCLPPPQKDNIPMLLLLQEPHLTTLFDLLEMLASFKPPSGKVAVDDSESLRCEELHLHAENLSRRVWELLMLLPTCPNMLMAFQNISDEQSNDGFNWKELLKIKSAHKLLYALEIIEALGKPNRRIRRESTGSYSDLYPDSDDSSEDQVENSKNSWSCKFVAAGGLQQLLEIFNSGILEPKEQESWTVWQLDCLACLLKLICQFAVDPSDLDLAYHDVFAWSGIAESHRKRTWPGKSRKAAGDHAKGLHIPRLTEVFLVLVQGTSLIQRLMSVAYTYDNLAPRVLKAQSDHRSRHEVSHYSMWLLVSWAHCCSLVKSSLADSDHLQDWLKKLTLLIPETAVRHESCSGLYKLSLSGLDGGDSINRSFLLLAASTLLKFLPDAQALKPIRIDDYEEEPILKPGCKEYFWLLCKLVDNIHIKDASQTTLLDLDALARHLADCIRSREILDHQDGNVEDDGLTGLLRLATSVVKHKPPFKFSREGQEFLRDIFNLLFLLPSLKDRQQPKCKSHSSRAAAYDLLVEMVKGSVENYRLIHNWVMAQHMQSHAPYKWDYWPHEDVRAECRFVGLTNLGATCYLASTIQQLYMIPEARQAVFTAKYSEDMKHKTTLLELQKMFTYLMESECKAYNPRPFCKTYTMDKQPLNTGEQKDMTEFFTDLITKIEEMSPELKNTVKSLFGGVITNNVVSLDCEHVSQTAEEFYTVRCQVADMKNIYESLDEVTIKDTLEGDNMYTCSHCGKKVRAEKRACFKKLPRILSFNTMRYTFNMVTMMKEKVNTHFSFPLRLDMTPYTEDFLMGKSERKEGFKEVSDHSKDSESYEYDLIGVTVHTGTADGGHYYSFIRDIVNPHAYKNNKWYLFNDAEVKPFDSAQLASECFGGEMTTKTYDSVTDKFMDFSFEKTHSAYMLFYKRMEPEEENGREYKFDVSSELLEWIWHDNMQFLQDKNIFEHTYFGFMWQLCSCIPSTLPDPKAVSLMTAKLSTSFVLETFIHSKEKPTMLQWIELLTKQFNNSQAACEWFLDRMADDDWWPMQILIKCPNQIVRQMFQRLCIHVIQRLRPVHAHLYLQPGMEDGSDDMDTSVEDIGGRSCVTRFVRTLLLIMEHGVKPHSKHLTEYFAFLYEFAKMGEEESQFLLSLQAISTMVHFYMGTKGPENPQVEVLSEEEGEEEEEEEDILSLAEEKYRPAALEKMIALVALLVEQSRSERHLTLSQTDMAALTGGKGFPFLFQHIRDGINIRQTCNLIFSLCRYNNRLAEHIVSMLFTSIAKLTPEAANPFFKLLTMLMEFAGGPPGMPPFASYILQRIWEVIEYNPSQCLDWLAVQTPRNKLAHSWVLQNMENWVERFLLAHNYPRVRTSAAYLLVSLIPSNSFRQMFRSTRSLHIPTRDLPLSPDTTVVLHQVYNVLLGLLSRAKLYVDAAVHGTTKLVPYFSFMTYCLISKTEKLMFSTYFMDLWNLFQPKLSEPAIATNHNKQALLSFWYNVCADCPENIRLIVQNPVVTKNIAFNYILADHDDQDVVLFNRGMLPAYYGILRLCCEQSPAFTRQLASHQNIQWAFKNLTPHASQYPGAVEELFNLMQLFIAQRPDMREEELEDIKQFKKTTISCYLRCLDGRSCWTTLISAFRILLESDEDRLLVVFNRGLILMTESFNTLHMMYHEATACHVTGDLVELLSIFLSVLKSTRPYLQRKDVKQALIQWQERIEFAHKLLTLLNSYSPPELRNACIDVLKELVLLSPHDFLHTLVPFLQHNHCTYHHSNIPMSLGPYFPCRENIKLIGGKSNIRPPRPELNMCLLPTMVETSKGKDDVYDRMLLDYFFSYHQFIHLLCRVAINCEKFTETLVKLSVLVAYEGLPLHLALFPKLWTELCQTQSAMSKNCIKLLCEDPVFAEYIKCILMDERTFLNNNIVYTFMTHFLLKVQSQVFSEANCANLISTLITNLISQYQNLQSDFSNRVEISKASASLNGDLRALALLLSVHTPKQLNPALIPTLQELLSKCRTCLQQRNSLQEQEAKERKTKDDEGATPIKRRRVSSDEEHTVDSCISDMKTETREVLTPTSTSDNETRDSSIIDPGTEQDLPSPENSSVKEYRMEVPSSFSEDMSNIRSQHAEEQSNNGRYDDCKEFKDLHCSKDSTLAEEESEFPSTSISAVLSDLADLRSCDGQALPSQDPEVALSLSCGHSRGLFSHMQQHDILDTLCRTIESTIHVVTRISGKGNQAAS

CN(CCc1ncc(Br)cn1)C(=O)CCl.Cl
inactive: USP34 -0.228 | USP36 -0.122 | USP38 -0.00939 | USP39 0.3 | USP4 -0.0898
